Screening results: PubChem, several laboratories
Bcl-W Bim block = human Bim-Bcl-W interaction inhibition. Q92843. bead-based flow cytometry, Bim peptide-Bcl-W binding. inhibition, % at 10 µM. 0.02% of 190,000 active. AID 952;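 also: 0% = bound tracer without compound and 100% = peptide blocker; higher means less fluorescent Bim peptide bound to Bcl-W beads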
PKD1 inh = blocks activity of human protein kinase D1 | Q15139 | PKD1 kinase fluorescence polarization assay | inhibition, % (test concentration not listed) | 0.056% of 200,000 active | AID 797; in the data active = inhibition above about 50%
Bfl-1 Bim block = disrupts Bim binding to human Bfl-1. Q16548. Bead-based flow cytometry, Bim-Bfl-1 binding inhibition. inhibition, % at 10 µM. 0.12% of 190,000 active;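 also: 0% = wells without compound plus tracer and 100% = blocker peptide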
Target sequence (Q16548 whole entry, looked up): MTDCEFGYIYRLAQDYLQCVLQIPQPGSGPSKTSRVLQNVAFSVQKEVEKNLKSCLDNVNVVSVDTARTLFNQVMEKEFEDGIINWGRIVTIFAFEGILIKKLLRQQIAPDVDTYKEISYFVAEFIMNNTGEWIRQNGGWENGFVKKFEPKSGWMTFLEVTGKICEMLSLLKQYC
Bim-Bcl-B = inhibitors of Bim-Bcl-B interaction, human. Q9HD36. bead-based flow cytometry, Bim peptide-Bcl-B binding. inhibition, % at 10 µM. 0.073% of 190,000 active. AID 951;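 also: 0% = tracer peptide without compound and 100% = reference inhibitor peptide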
Target sequence (Q9HD36 whole entry, looked up): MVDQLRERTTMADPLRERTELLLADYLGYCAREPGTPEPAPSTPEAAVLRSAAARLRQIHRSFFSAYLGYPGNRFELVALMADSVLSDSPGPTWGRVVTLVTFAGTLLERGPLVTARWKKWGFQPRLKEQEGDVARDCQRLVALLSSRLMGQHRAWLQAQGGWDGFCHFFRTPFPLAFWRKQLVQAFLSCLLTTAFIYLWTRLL
Bcl-XL Bim block = inhibitors of Bim-Bcl-XL interaction, human | AID 1007 | 0.04% of 190,000 active | inhibition, % at 10 µM | Bim peptide-Bcl-XL binding, bead flow cytometry, fluorescence
Bcl-2 Bim block = human Bim-Bcl-2 interaction inhibition. inhibition, % at 10 µM. Bead-based flow cytometry, Bim peptide-Bcl-2 binding. 0.06% of 190,000 active. P10415; in the data active = inhibition above about 40%;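 also: 0% = no compound wells with probe peptide and 100% = reference peptide inhibitor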
PKD FP artifact = FP interference, PKD inhibitor counter-screen | PKD1 FP assay interference counter-screen, fluorescence polarization | inhibition, % at 10 µM | AID 1315 | 85 tested, under 10 active | shares compounds with PKD1 inh; call rule not given here
Starred values were filed as active, the others as inactive; · = no result shown. An excerpt weighted towards active compounds, which were near 0.24% of everything screened. Rule as the data show it, unless noted: active = inhibition above about 40%.

SMILES	Bcl-W Bim block	PKD1 inh	Bfl-1 Bim block	Bim-Bcl-B	Bcl-XL Bim block	Bcl-2 Bim block	PKD FP artifact
C=CCn1c(SC(C)C(=O)NCc2ccc3c(c2)OCO3)nnc1C1CCCCC1 (stereo unspecified)	1	97*	-1	0	0	-2	-5
Cc1c(N/N=C(\C#N)C(=O)c2ccc(Cl)cc2)c(=O)n(-c2ccccc2)n1C	0	62*	2	-2	0	4	15
COc1ccc(Cl)cc1-c1nc(-c2ccc(NC(=O)c3cccs3)cc2)no1	-2	-10	0	-2	-4	-4	·
Cc1ccc(-n2nnc(-c3nccn3C)n2)cc1	-3	-4	-3	-5	0	-2	·
COc1cc(/C=N/NC(=O)c2sc(N)c(C#N)c2C)ccc1O	2	9	-17	-4	-1	-9	·
O=C(NCC(=O)N(CCN1CCOCC1)C(C(=O)NC1CCCC1)c1ccccc1)c1cccs1 (stereo unspecified)	3	-6	-6	0	-1	-1	·
O=C(Nc1ccccc1)O/N=C(\c1ccccc1)c1ccccn1	2	-10	-16	-7	-3	-4	·
CC(=O)OCCCNc1cc(Sc2ccc(C)cc2)c2nonc2c1[N+](=O)[O-]	1	0	-3	-10	-3	0	·
CCOC(=O)N1CCN(c2c(NCCc3ccccc3)c(=O)c2=O)CC1	-1	9	-7	-2	-5	-5	·
CCOc1ccc(Br)cc1S(=O)(=O)Nc1ccc(NC(=O)c2ccccc2F)cc1	-1	-7	-1	-2	-4	-2	·
CCCCn1c(=O)[nH]c2nc3cc(N)ccc3nc2c1=O	-2	60*	-2	7	-4	2	7
COc1ccc(C2C(C(=O)c3cccs3)=C(O)C(=O)N2c2nncs2)cc1 (stereo unspecified)	3	67*	-10	-1	0	-3	34
CCOC(=O)N1CCC(NS(=O)(=O)c2cc(Br)cc3c2N(C(=O)CC)CC3)CC1	0	66*	-7	-4	-4	-6	-18
N#C/C(=N\Nc1ccc(Cl)cc1)C(=O)c1ccccc1	4	0	9	4	8	7	·
Cn1c(OCc2cccnc2)nc2c1c(=O)n(Cc1ccc(Br)cc1)c(=O)n2C	-2	97*	4	-5	-3	-2	-4
CC1CCCC(C)N1C(=O)Cn1cc(/C=C2/C(=O)Nc3ccccc32)c2ccccc21 (stereo unspecified)	1	51*	-14	-14	-5	-8	-8
O=C(Nc1ccc(CN2CCOCC2)cc1)c1ccc(-c2cccc(Cl)c2)o1	0	86*	0	-2	-1	-2	-16
CC(C)(C)C1CCC(C(=O)OCC(=O)Nc2ccc3[nH]c(=O)[nH]c3c2)CC1 (stereo unspecified)	2	3	-3	0	1	1	·
Cc1cc(N=CC2=C(O)CC(C)(C)CC2=O)no1	0	60*	-1	0	1	-2	-4
Cn1c(=O)c(NCCO)c2c3c(cccc31)C(=O)c1ccccc1-2	0	144*	-18	0	-2	-7	100*
Cn1c(-c2cccc3ccccc23)n[nH]c1=S	-3	-5	-2	-17	-8	-3	·
Cc1cccn2c(=O)c3cc(C#N)c(=N)n(CCCN4CCOCC4)c3nc12	·	-5	·	·	·	·	·
Cn1c(=O)[nH]c(=O)c2c1nc(NC1CCCCC1)n2CC(=O)NC1CCCCC1	-3	101*	-13	-12	-4	-8	-24
S=c1[nH]cc(-c2ccccc2)n1-c1ccccc1Cl	-3	-11	-14	26	-4	-12	·
CCOC(=O)N1CCN(c2cc(NCCC(=O)O)c3c4c(onc24)-c2ccccc2C3=O)CC1	39	56*	43*	38	40*	31	14
O=S(=O)(c1cccc2cnccc12)N1CCCNCC1	-1	104*	-1	-1	-4	-1	-5
Cc1cccc(NC(=O)c2ccc(NC(C)c3ccccc3)c([N+](=O)[O-])c2)n1 (stereo unspecified)	-1	-5	-3	-4	-2	-2	·
S=C(Nc1ccc(Cl)c(Cl)c1)NN1CCOCC1	-6	2	-10	-6	-7	-8	·
CCCCNc1c2c3c(cccc3n(C)c1=O)C(=O)c1ccccc1-2	0	32	-16	-17	-2	-4	·
